Assay outcomes (PubChem)
Most compounds without a hit are left out; they make up all but 6.6% or so of the library.
TGFb SMAD3 inh: inhibitors of TGF-b signaling; HepG2 CAGA-GFP TGF-b/SMAD3 reporter, GFP fluorescence, 18 h; TGF-beta stimulated, 500 pg/mL final; Potency, µM (series often up to 46.1 µM), inactives show at the highest dose activity, negative = inhibition, actives largely listed as inhibitors; 1.2% of 410,000 active; note: % is set by controls: 0 for no effect and ±100 for the full control effect; nearly all actives have a fitted effect of over 65% in size
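HEPG2 CAGA-GFP reporter cells (1000/well, DMEM with 1% FBS) received compounds, then recombinant TGF-beta at 500 pg/mL final for 18 hours at 37 degrees C. Per-cell GFP summed per well was normalised to unstimulated and stimulated DMSO controls before curve fitting.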
KB-V1 cytotox: KB-V1 MDR subline cytotoxicity; 3.4% of 400,000 active; KB-V1 MDR cells viability, CellTiter-Glo, 72 h; Potency, µM (series often up to 46.1 µM), actives largely listed as cytotoxic; note: % is set by controls: 0 for no effect and ±100 for the full control effect; nearly all actives have a fitted effect of over 60% in size
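Drug-selected KB-V1 cells, grown in DMEM lacking phenol red with 10% FBS, receive compound titrations; after three days at 37 degrees C, surviving cell ATP is quantified by CellTiter-Glo luminescence and responses normalized and curve-fitted.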
HT1080 IDH1KD tx: toxicity to HT-1080 IDH1 knockdown cells (counter line); HT-1080 IDH1 knockdown viability, ATP luminescence, 48 h; Potency, µM (highest dose often 46.1 µM), without a hit: at the highest dose activity, negative = toxicity, hits mostly cytotoxic; 2% of 360,000 active;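 note: 0% = DMSO wells and -100% = cell-free medium wells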
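HT-1080-IDH1KD cells (IDH1 knocked down), 750/well in RPMI with 5% FBS, treated with compound 48 h at 37 degrees C. Viability by CellTiter-Glo luminescence, normalised to DMSO and no-cell wells; concentration-response curves classed.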
HT1080-NT tox: kills 2HG-producing HT-1080-NT fibrosarcoma cells. HT-1080-NT fibrosarcoma viability, CellTiter-Glo ATP luminescence, 48 h. Potency, µM (highest dose often 46.1 µM), without a hit: at the highest dose activity, negative = less viability, most hits filed as cytotoxic. 1.6% of 360,000 active;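 note: NT is the 2HG producing partner of a matched IDH1 knockdown line; 0% = DMSO-treated cells and -100% = media-only wells without cells; nearly all actives have a fitted effect of over 55% in size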
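A 48-hour cytotoxicity screen used HT-1080-NT cells plated 2 hours before compound delivery. ATP-based CellTiter-Glo luminescence measured viability, normalized to DMSO and no-cell controls.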
HepG2 viability: HepG2 cytotoxicity, counter-screen for TGF-b inhibitors; HepG2 CAGA-GFP viability, ATP luminescence, 18 h; Potency, µM (top dose mostly 46.1 µM), for the others: at the highest dose activity change, negative = cytotoxicity, most hits filed as cytotoxic; 0.76% of 410,000 active
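HepG2 CAGA-GFP cells (1000/well, DMEM with 1% FBS) received compound, then TGF-beta at 500 pg/mL final, and were incubated 18 hours at 37 degrees C. Viability was read by CellTiter-Glo luminescence. Media-only wells were set as complete cell-killing and DMSO as no toxicity.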
KB-3-1 cytotox: KB-3-1 parental cell cytotoxicity. KB-3-1 viability, CellTiter-Glo ATP luminescence, 72 h. Potency, µM (titrated, usually from 46.1 µM), most hits filed as cytotoxic. AID 1347075. 1.4% of 400,000 active; note: % is set by controls: 0 for no effect and ±100 for the full control effect; nearly all actives have a fitted effect of over 60% in size
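Cells are dispensed, compounds pinned in, plates held at 37 °C for 72 h, then CellTiter-Glo is added and luminescence read after 10 minutes. Cell line: parental KB-3-1 in phenol-red-free DMEM, 10% FBS.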
Numbers without * were called inactive; i = inactive; ? = inconclusive; / = no result shown. Calls come from the whole dose curve; as a rule, active = well fitted curve in the direction sought with a large enough effect; inconclusive = small, poorly fitted or top-dose-only effect, or another doubt; inactive = no such curve, though single readings can be large; an effect the other way counts as inactive or inconclusive. Potency is the fitted concentration of half-maximal effect.

SMILES	TGFb SMAD3 inh	KB-V1 cytotox	HT1080 IDH1KD tx	HT1080-NT tox	HepG2 viability	KB-3-1 cytotox
CC1CCN(CC(=O)N2CCN(c3ccccc3)CC2)CC1	0.2%	i	13.2%	5.1%	2.3%	i
COc1ccc(CN2CCc3c([nH]c4ccccc34)C2)c(OC)c1C	-0.5%	i	14.6µM*	?	-21.0%	i
Cc1ccc(C(=O)CCC(=O)Nc2ccc(Cl)c(S(=O)(=O)Nc3cccc(Cl)c3)c2)cc1	-29.9%	16.4µM*	-11.4%	-15.5%	-33.7%	i
O=C(NCc1ccco1)/C(=C/c1ccc(C(F)(F)F)cc1)c1nc2ccccc2[nH]1	-2.7%	i	-13.2%	-16.2%	-24.8%	?
Cc1cc(Br)ccc1NC(=O)CN(C)C(=O)CSC(=S)N1CCCC1	-5.3%	13µM*	-0.6%	-2.4%	-37.9%	i
COc1ccc2c(c1)c1c(c(=O)n(-c3cc(Cl)ccc3C)c(=O)n1CC(=O)N1CCCC1)n2C	-2.5%	i	/	/	4.2%	i
O=C(NCc1ccccc1)c1nc(S(=O)(=O)Cc2ccc(F)cc2)ncc1Cl	?	/	/	/	-112.4%	/
CN(C)c1ccc(C=c2c3ccccc3n3c2c2ccccc2[n+]3C)cc1	2.51µM*	?	8.2µM*	23.1µM*	-43.2%	5.17µM*
CN(c1nnc(NC(=O)Nc2ccc(Br)cc2)s1)C1CCCCC1	-19.8%	i	/	/	-1.1%	i
Nc1ccc2oc(Cc3ccc(Cl)cc3)nc2c1	/	/	/	/	-18.4%	/
COc1ccc(CCNC(=O)CCc2cn(Cc3ccc(C)cc3)c3ccccc23)c(OC)c1OC	?	/	/	/	-22.9%	/
CN(CC(=O)Nc1ccc(Cl)cc1)C(=O)c1cccc(S(=O)(=O)N2CCN(Cc3ccccc3)CC2)c1	0.0%	?	-23.7%	-2.4%	-29.2%	16.4µM*
CN(Cc1ccccc1)S(=O)(=O)c1cccc2cccnc12	0.0%	20.6µM*	-8.7%	21.0%	-3.8%	i
CCc1nn(CC(=O)N(CC)Cc2ccccc2)c(=O)c2cc3occc3n12	?	i	/	/	5.0%	i
COc1ccccc1NC(=O)Nc1nc(C(N)CC(C)C)cs1 (centres undefined)	?	i	-19.3%	-5.5%	-82.7%	i
O=C(Cn1nc(C(F)(F)F)c2c1CCC2)N1CCN(c2ccccc2)CC1	-2.5%	16.4µM*	8.9%	9.5%	0.3%	i
C/C(=N\NC(=O)CSCc1ccc([N+](=O)[O-])cc1)c1ccccc1O	?	20.6µM*	-19.5%	-5.2%	-17.9%	i
Cc1nn2c(C)c(C(=O)NCC(C)c3ccccc3)cnc2c1-c1ccccc1 (centres undefined)	-0.5%	i	/	/	0.0%	i
O=C(NN=Cc1ccccc1O)c1cccc([N+](=O)[O-])c1	-14.7%	?	1.16µM*	0.291µM*	-27.8%	?
CCCC(=O)Nc1ccc2oc(-c3ccc(OC)c(Br)c3)nc2c1	?	2.59µM*	?	?	-38.9%	i
NNC(=O)c1cccc(S(=O)(=O)Nc2cccc(C(F)(F)F)c2)c1	-8.3%	i	-2.5%	-15.7%	21.5%	i
O=C(NCc1ccc(Cl)cc1)c1ccc(CNS(=O)(=O)c2ccc(F)cc2)cc1	-1.9%	/	/	/	3.7%	/
Cc1cc(Sc2nnc(N)s2)c2ccccc2n1	7.08µM*	i	?	?	-100.9%	i
Cc1cccc(C)c1NC(=O)C(CCc1ccccc1)n1c(=O)c(-c2cc3ccccc3[nH]2)nc2ccccc21 (centres undefined)	/	20.6µM*	?	?	/	?
N#Cc1c(N2CCN(C(=O)c3ccco3)CC2)nc(-c2ccccc2)c2c1CCCC2	?	20.6µM*	?	?	-2.0%	i
SMILES	TGFb SMAD3 inh	KB-V1 cytotox	HT1080 IDH1KD tx	HT1080-NT tox	HepG2 viability	KB-3-1 cytotox
CC(C)(O)CN(C(=O)C(c1ccccc1)c1ccccc1)C1CCCCC1	3.1%	13µM*	13.2%	4.9%	-3.8%	i
CCCCc1cc(=O)oc2c(CN(C)C)c(O)ccc12	-4.5%	i	-11.0%	-10.3%	-10.4%	i
N#CC(c1ccccc1)C1CCN(Cc2ccccc2)CC1 (centres undefined)	-6.4%	20.6µM*	8.8%	0.5%	-30.4%	i
CCC(=NCc1ccco1)c1c(C(F)(F)F)[nH]n(-c2nc3ccccc3s2)c1=O	-3.7%	20.6µM*	2.3%	-4.4%	-16.7%	i
O=C(COc1ccc(F)cc1)OCc1cc(=O)n2nc(C3CCCCC3)sc2n1	-7.4%	i	/	/	0.4%	i
COc1ccccc1N1CCN(C(=O)CN(CCc2ccccc2)S(C)(=O)=O)CC1	-27.8%	9.2µM*	13.0%	3.5%	-5.0%	i
COc1ccc(-c2nsc(NC(=O)c3ccccc3Br)n2)cc1	?	/	/	/	-20.7%	/
NC(Cc1ccc(C(F)(F)F)cc1)c1csc(Nc2ccc(S(N)(=O)=O)cc2)n1 (centres undefined)	?	i	?	20.6µM*	-73.7%	i
O=C(CSc1oc(-c2cccs2)nc1S(=O)(=O)c1ccccc1)NC1CCCCC1	14.3%	3.66µM*	-26.8%	-18.7%	-0.5%	i
CCOc1ccc(C(=O)N2CC(=O)Nc3ccc(F)cc3C2c2ccc(F)cc2)cc1 (centres undefined)	-24.0%	i	/	/	-4.5%	i
CC(C)n1c(/N=C/c2ccccc2O)nc2ccccc21	0.8%	i	-0.9%	-0.5%	0.0%	i
COc1ccc(-n2c(-c3ccccc3)c[n+]3c2CCC3)cc1	4.6%	i	-26.6%	?	-2.3%	4.11µM*
COc1cccc(NC(=O)COc2cccc(-n3cnnn3)c2)c1	12.8%	i	5.9%	4.6%	7.9%	i
COc1ccc2c(Sc3ccc(Cl)cc3)c(C(=O)N3CCC(C)CC3)[nH]c2c1	11.2µM*	i	/	/	-94.9%	i
CN[C@H]1C[C@H]2c3[nH]c4ccc(-c5cccc(C)c5)cc4c3CCN2C[C@H]1[C@H](C)O	?	i	?	16.4µM*	-124.0%	?
O=C(O)c1cccc(N/N=C/c2cn(-c3ccccc3)nc2-c2cccs2)c1	0.9%	i	-9.0%	-14.9%	-19.2%	i
C=CCOc1ccc2ccccc2c1CNCCCN1CCOCC1	12.0%	16.4µM*	3.6%	-3.5%	-9.7%	i
CN(Cc1ccc(Cl)cc1)C(=O)CCl	?	?	16.4µM*	?	-110.9%	16.4µM*
CC1=CC2=NC(=O)/C(=C\c3cc(C)n(-c4ccc(F)cc4)c3C)C(=N)N2O1	14.1%	i	-1.6%	-12.4%	-1.1%	i
CN(C)S(=O)(=O)c1cccc(C(=O)Nc2ccccc2[N+](=O)[O-])c1	?	i	?	-28.6%	-54.0%	i
